Targets with a hit are over-represented here; the source holds about 8,800 in all. About 0.5% of all pairs of compound and target were hits.
compound: NC(=O)Nc1cc(-c2cccc(F)c2)sc1C(=O)N[C@H]1CCCNC1; assay: log2 fold change, soluble protein after heating vs DMSO (PISA); higher = thermal stabilisation; K562 lysate, 10 uM; active = over 0.2 and 3.5 SD of the protein, either way, in both replicates (recomputed)
In short: (§1)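 Quantification was by TMTpro 16plex LC-MS/MS with equalised channel sums, applied to the supernatant after 21,000xg for 90 min. Samples were crude K562 extract at 1 mg/mL protein in PBS pH 7.4 with 1 mM MgCl2, treated with 10 μM compound for 30 min, heated for 3 min across 48°C-58°C, pooled and brought to 0.5% NP-40 at 4°C. Values are log-two fold changes in thermal stability relative to solvent controls, from duplicates.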

UniProt Q8IY47, sequence (Q8IY47 whole entry, looked up): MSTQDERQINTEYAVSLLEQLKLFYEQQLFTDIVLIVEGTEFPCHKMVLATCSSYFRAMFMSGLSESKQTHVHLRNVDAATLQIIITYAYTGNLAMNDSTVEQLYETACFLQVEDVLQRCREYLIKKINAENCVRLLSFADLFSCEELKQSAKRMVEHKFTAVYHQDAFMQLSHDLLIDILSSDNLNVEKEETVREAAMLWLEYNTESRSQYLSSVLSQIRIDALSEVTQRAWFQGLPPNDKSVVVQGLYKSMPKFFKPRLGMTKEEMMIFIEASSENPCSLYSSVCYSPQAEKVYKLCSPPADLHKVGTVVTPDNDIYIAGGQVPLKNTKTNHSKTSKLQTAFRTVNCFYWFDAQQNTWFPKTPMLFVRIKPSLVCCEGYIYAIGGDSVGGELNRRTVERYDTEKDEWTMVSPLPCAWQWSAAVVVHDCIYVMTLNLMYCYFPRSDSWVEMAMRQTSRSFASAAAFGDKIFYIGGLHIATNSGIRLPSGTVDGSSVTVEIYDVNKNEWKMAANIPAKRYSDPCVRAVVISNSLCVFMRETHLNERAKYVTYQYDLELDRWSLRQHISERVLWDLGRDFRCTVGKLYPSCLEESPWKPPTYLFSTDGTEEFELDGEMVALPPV
UniProt Q01581, sequence (Q01581 whole entry, looked up): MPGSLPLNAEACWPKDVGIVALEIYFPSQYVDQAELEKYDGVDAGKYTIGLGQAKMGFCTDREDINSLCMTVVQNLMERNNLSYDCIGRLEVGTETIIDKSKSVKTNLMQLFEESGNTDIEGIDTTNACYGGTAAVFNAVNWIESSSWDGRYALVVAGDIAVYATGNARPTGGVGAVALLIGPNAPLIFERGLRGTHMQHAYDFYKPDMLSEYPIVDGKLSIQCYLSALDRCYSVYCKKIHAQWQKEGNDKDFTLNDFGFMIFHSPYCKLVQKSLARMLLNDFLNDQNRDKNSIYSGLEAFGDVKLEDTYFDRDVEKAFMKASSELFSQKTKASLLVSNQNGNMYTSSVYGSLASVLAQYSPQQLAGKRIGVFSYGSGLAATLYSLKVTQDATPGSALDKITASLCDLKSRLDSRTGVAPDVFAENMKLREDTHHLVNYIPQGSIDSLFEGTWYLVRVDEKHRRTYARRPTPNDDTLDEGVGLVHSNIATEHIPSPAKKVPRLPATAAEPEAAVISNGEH
UniProt Q9H6D7, sequence (Q9H6D7 whole entry, looked up): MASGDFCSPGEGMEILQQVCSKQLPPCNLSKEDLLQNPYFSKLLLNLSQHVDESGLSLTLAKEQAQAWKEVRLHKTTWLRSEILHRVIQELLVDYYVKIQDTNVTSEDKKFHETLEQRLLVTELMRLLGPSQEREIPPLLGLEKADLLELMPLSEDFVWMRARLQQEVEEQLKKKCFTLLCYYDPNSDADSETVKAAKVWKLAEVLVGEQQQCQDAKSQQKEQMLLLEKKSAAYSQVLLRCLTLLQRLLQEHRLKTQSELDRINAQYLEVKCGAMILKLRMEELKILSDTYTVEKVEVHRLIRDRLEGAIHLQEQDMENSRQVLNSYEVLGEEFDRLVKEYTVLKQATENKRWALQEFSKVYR
UniProt O00425, sequence (O00425 whole entry, looked up): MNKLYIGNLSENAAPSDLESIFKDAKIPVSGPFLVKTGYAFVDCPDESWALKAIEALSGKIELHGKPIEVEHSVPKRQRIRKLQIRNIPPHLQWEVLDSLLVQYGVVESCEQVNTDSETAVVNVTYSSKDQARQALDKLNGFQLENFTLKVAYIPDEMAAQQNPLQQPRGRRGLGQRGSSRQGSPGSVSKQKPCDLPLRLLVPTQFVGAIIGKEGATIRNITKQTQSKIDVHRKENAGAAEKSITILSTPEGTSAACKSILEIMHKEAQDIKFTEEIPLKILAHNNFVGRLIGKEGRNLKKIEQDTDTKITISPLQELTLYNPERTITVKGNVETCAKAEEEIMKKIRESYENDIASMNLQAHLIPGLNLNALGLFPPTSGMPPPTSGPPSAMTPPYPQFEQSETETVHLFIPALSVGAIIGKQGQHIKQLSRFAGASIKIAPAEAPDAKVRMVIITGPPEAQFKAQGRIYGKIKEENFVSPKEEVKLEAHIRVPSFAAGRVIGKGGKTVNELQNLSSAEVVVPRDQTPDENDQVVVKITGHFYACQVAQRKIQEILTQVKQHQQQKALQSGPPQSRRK
UniProt O75367, sequence (O75367 whole entry, looked up): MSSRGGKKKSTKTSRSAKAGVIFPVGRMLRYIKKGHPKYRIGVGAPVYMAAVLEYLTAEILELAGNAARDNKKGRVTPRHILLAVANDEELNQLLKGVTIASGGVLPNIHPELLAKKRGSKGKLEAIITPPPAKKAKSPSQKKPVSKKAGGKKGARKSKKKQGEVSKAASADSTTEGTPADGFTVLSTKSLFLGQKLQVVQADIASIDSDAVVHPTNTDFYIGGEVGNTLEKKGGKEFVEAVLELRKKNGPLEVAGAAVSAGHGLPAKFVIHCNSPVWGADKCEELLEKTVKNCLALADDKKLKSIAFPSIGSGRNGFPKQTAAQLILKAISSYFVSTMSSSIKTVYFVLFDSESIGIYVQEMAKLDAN
UniProt P32780, sequence (P32780 whole entry, looked up): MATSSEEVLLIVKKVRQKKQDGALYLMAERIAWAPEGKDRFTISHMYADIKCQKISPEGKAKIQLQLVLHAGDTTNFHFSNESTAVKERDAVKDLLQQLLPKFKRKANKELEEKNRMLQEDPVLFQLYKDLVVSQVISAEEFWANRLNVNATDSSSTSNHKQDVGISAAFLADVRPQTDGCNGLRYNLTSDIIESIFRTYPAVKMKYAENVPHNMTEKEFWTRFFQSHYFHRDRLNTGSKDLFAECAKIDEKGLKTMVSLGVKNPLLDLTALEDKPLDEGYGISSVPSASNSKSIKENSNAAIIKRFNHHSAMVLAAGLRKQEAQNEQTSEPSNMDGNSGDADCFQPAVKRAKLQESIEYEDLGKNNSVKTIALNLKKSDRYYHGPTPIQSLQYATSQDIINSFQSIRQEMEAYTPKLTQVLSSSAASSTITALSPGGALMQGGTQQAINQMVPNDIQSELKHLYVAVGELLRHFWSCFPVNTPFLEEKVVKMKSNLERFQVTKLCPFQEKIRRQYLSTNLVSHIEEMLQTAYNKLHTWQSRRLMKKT
UniProt Q99729, sequence (Q99729 whole entry, looked up): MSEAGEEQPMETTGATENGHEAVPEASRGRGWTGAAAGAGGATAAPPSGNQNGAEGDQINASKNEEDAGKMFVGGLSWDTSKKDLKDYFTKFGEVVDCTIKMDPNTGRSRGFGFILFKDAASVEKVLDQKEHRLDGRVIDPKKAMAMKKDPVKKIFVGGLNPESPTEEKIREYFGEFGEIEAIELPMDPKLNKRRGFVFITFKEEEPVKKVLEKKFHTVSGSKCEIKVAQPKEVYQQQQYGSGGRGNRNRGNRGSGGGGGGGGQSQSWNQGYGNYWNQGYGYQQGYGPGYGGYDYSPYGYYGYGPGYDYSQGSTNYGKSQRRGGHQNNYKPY
UniProt Q8NC54, sequence (Q8NC54 whole entry, looked up): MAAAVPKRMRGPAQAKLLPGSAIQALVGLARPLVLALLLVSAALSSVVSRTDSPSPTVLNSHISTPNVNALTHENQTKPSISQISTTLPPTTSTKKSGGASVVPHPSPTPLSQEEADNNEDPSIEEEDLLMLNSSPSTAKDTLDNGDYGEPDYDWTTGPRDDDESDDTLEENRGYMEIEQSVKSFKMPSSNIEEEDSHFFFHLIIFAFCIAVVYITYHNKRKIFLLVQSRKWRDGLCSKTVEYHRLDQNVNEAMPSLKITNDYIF
UniProt Q14103, sequence (Q14103 whole entry, looked up): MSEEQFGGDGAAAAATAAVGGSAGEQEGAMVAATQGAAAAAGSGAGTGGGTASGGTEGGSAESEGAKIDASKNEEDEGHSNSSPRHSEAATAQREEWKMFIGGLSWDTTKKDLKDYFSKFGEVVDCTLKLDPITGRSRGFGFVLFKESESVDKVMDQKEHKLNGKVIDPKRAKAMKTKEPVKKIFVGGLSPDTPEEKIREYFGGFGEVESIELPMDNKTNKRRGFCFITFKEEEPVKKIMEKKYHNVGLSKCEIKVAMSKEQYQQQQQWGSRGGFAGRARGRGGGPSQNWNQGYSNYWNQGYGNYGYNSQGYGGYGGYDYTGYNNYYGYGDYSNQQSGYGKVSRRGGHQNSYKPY
UniProt Q5T447, sequence (Q5T447 whole entry, looked up): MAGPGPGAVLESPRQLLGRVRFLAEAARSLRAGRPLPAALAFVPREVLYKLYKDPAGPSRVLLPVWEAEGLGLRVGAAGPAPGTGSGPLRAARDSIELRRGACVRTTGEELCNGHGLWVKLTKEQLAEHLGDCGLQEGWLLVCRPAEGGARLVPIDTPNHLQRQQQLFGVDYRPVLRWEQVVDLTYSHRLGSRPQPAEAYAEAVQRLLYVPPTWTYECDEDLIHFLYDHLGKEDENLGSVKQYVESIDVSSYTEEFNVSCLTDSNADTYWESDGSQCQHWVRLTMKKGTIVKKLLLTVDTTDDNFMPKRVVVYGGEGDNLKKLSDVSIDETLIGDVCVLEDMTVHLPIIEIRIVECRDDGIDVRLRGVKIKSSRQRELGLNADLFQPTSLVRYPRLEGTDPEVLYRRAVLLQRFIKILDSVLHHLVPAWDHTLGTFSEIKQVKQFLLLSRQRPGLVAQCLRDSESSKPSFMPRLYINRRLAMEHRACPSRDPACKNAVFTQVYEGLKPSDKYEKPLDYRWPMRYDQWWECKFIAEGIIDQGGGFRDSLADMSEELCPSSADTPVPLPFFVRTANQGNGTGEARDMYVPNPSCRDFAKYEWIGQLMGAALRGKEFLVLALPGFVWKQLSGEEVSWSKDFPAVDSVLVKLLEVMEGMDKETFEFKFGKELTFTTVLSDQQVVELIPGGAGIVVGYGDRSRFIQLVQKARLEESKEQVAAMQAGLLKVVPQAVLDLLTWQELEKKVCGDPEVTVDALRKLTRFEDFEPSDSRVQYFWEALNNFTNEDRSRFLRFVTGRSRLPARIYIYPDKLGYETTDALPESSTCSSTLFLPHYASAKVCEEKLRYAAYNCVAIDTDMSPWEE

log2 fold change, inactive:
GLUD2 (UniProt P49448) 0.015, HAUS4 (UniProt Q9H6D7) 0.053, HNRNPD isoform 2 (UniProt Q14103) -0.025, HECTD3 (UniProt Q5T447) 0.05, GTF2H1 (UniProt P32780) 0.06, KARS1 (UniProt Q15046) 0.004, HMGCS1 (UniProt Q01581) -0.016, HNRNPAB isoform 3 (UniProt Q99729) 0, ISOC2 (UniProt Q96AB3) -0.05, IGF2BP3 (UniProt O00425) 0.039, KBTBD2 (UniProt Q8IY47) 0.007, H2AFY (UniProt O75367) 0.058, KCT2 (UniProt Q8NC54) 0.024

compound: NC(=O)c1cnc(N[C@@H]2CCCC[C@@H]2N)nc1Nc1cccc(-n2nccn2)c1; assay: as above
In short: as §1

log2 fold change, inactive:
GTPBP2 (UniProt Q9BX10) 0.04, GMDS (UniProt O60547) -0.005, HSPA8 (UniProt E9PK54) -0.033, ILK (UniProt Q13418) -0.022, HNRNPUL2 (UniProt Q1KMD3) 0.004, KDM1A (UniProt O60341) 0.007, INF2 (UniProt Q27J81) 0.005, ITPKA (UniProt P23677) 0.021, INTS3 (UniProt Q68E01) -0.002, KBTBD4 isoform 2 (UniProt Q9NVX7) -0.018, HNRNPL (UniProt P14866) -0.001, HK1 isoform 2 (UniProt P19367) -0.005, HAUS8 (UniProt Q9BT25) 0.02, IMMT (UniProt Q16891) -0.017, HIST2H2AA3 (UniProt Q6FI13) 0.01, HAUS6 (UniProt Q7Z4H7) -0.055, ISY1 isoform 1 (UniProt Q9ULR0) -0.012, HLCS (UniProt P50747) 0.024, HSD17B12 (UniProt Q53GQ0) 0.012, HAUS7 isoform 2 (UniProt Q99871) 0.024, GTF2A1 (UniProt P52655) 0.007, IL18R1 (UniProt Q13478) -0.055, IRAK4 (UniProt Q9NWZ3) 0.028, GLUD2 (UniProt P49448) 0.012, HAUS4 (UniProt Q9H6D7) 0.014, HNRNPD isoform 2 (UniProt Q14103) 0.015, HECTD3 (UniProt Q5T447) 0.003, GTF2H1 (UniProt P32780) 0.037, KARS1 (UniProt Q15046) 0.013, HMGCS1 (UniProt Q01581) -0.008, HNRNPAB isoform 3 (UniProt Q99729) -0.005, ISOC2 (UniProt Q96AB3) -0.045, IGF2BP3 (UniProt O00425) 0.013, KBTBD2 (UniProt Q8IY47) 0.009, H2AFY (UniProt O75367) 0.001, KCT2 (UniProt Q8NC54) 0.051
